Publication PMC4552634, “A New Set of Chemical Starting Points with Plasmodium falciparum Transmission-Blocking Potential for Antimalarial Drug Discovery” (PLoS ONE, 2015)
Where two headings read alike, the source gives them in different places. The campaign covered roughly 13,000 compounds. About 3,200 (25%) showed an effect of 50% or more. The list shows a part of the results.

Test system: P. falciparum stage V gametocytes
Parameters: BacTiter-Glo ATP luminescence viability of purified stage V gametocytes in 384-well plates, per cent inhibition versus DMSO
Settings: 48 h, 5 µM, inhibitor

Compound | % Inhibition [%] | % Inhibition (% Inhibition) [%]
c1ccc(Oc2ccc(Nc3ccnc4cc(-c5ccc(CN6CCCCC6)o5)ccc34)cc2)nc1 [TCMDC-138422] | -0.3034 | 
CN1CCN(CC(=O)Nc2cccc(-c3ccc(-c4nc5cc(F)ccc5[nH]4)s3)c2)CC1 [TCMDC-136986] | 9.75 | 
CC(C)(C)[C@@H](Nc1ccc(C#N)c2ccccc12)C(=O)NC1(Cc2ccc(O)cc2)CCCC1 [TCMDC-136782] | 18.1 | 
O=[N+]([O-])c1ccc(Nc2nc(N/N=C/c3cccc(O)c3)nc(N3CCCC3)n2)cc1 [TCMDC-123855] | 36.76 | 
O=C(Nc1cc(F)cc(F)c1)N[C@H]1CCN(CCCCCNC(=O)C2CC2c2ccc(Cl)c(Cl)c2)C1 (stereo partly drawn) [TCMDC-136263] | 23.53 | 
COc1ccccc1N1CCN(CCCCNC(=O)c2ccc(NC(=O)c3cc4ccccc4o3)cc2)CC1 [TCMDC-138115] | -10.75 | 
COc1ccc(NC(=O)CCNc2cc(C)nc(Nc3ccccc3)n2)cc1 [TCMDC-134731] | 16.78 | 
CC[C@H]1CN2CC[C@@H]1C[C@H]2[C@H](O)c1cc(N2CCC(N3CCCCC3)CC2)nc2ccc(OC)cc12 [TCMDC-141442] | 105.7 | 
Cc1ccc(Cn2ncc(N3CCC(N)CC3)c(Cl)c2=O)cc1NC(=O)Nc1ccc(-c2ccccc2)cc1 [TCMDC-141932] | 107.1 | 
NC(=O)Nc1ccc2cn[nH]c2c1 [TCMDC-131601] | 13.14 | 
Cc1cccc(-c2cccc(CNc3nc(NCCc4ccc(O)cc4)nc(N4CCNCC4)n3)c2)c1 [TCMDC-133810] | 31.6 | 
COc1ccccc1-c1ccc(C(=O)NCC2CCCN(Cc3cccc(C(F)(F)F)c3)C2)s1 (stereo not shown) [TCMDC-134360] | 55.62 | 
Cc1cc(N[C@@H](CC(C)C)C(=O)Nc2ccccc2)nc(NCCc2ccccc2)n1 [TCMDC-134780] | 99.12 | 
Cc1cccc2nc(-c3ccc(-c4cccc(NC(=O)C(C)CN5CCN(C)CC5)c4)s3)[nH]c12 (stereo not shown) [TCMDC-137155] | -49.23 | 
COc1ccc(CNC2CCN(C)CC2)cc1-c1ccc(S(=O)(=O)NCc2ccccc2)c(C)c1 [TCMDC-132480] | 85.24 | 
COc1cccc2cc(C(=O)N[C@@H](CC(C)C)C(=O)NC(/C=N/NC(=O)c3ccccc3)CCc3ccccc3)oc12 (stereo partly drawn) [TCMDC-135434] | -2.183 | 
CCOc1cc(Cc2cnc(N)nc2N)ccc1OC [TCMDC-137931] | 24.72 | 
N#Cc1ccc2c(c1)CN(CC[C@H]1CC[C@H](NC(=O)/C=C/c3c[nH]c4ccccc34)CC1)CC2 [TCMDC-139191] |  | -21.51
CN(C)CCC1CCCc2ccc(NC(=O)Nc3ccc(-c4ccncc4)c4ccccc34)cc21 (stereo not drawn) [TCMDC-139156] | -24.46 | 
O=C(NCc1ccc(C(F)(F)F)cc1)c1cccc(-c2nnc(-c3cccc(-c4cncnc4)c3)o2)c1 [TCMDC-134944] | 18.23 | 
CN1CCc2cc(NC(=O)c3cc4ccccc4s3)cc(-c3ccccc3)c2CC1 [TCMDC-141733] | 18.19 | 
O=C(/C=C/c1ccc(Cl)c(Cl)c1)NCCCCCN1CCC(c2c[nH]c3ccccc23)C(O)C1 (stereo not shown) [TCMDC-139694] |  | -6.926

Compound | % Inhibition [%] | % Inhibition (% Inhibition) [%]
CC(C)CN(C)c1ncnc2c1nc(-c1cncc(C#N)c1)n2CCNCc1ccccc1 [TCMDC-136555] | 12.57 | 
CC(C)(C)C1CC(=O)CC2C(=O)N(C3CCCCC3)C(=O)C21 (stereo not shown) [TCMDC-139129] | -1.455 | 
COc1cc(NC(=O)c2ccc3oc4ccccc4c3c2)ccc1OCCN1CCCCC1 [TCMDC-140701] | -7.89 | 
O=C(/C=C/c1ccc(Cl)c(Cl)c1)N1CCC(CCN2CCC(c3nc4ccc(O)cc4[nH]3)CC2)CC1 [TCMDC-140127] | -21.57 | 
O=C(NCCCCCCNCc1ccc(-c2ccccc2)cc1)Nc1ccc(Cl)c(Cl)c1 [TCMDC-140706] | 4.226 | 
CCc1cc2c(Sc3nc4ccccc4[nH]3)ncnc2s1 [TCMDC-124553] | 60.6 | 
N[C@@H](CCN1CCC(c2cccc(O)c2)CC1)Cc1ccc(F)c(F)c1 [TCMDC-132126] | -7.47 | 
COc1ccc2nccc([C@@H](O)CN3CCC(NC(=O)/C=C/c4cccc(-c5ccccc5)c4)CC3)c2c1 [TCMDC-141043] | -22.17 | 
O=C(Nc1ccc(F)cc1)NC1CCN(c2ccnc3ccccc23)C1 (stereo not shown) [TCMDC-133577] | 52.59 | 
O=C(NC1CC1)c1cnc(N2CCC(c3ccccc3)CC2)c(Cl)c1 [TCMDC-134605] | 18.88 | 
c1ccc(Oc2ccc(Nc3ccnc(Nc4ccc(OCCN5CCCCC5)cc4)n3)cc2)cc1 [TCMDC-138583] | -73.3 | 
O=C(c1cc2nc3c(c(C(F)(F)F)n2n1)CCc1ccccc1-3)N1CCN2CCCC2C1 (stereo not drawn) [TCMDC-123850] | 0.1952 | 
C[C@@H]([C@@H](CCCc1ccc(Cl)cc1)C(=O)N[C@H](C(=O)Nc1cccnc1)C(C)(C)C)N(O)C=O [TCMDC-138383] | -4.065 | 
CC(=O)Nc1ccc(C(=O)Nc2cccc(-c3cccc(-c4nc5ccccc5[nH]4)c3)c2)cn1 [TCMDC-136820] | 6.09 | 
COc1ccc(-c2cc(C(=O)N[C@@H](CC3CCCCC3)C(=O)NCCN3CCCCC3)ccc2O)cc1 [TCMDC-140805] | 23 | 
COc1cc(NC(=O)CCCCCCCCN2CCN(C)CC2)c2ncccc2c1 [TCMDC-138212] | 0.271 | 
O=C(CCc1ccccc1)NC(c1ccc(Cl)cc1)c1ccc2cccnc2c1O (stereo not shown) [TCMDC-123537] | 82.06 | 
Cc1cc(C)c2oc(-c3cccc(NC(=O)c4ccc([N+](=O)[O-])o4)c3C)nc2c1 [TCMDC-123704] | 43.1 | 
O=C1CSc2ccc(CNC3CCN(CCc4c(Cl)cnc5ccc(F)cc45)CC3)nc2N1 [TCMDC-141960] | 55.74 | 
O=C(Nc1ccc(-c2nc3ccccc3[nH]2)cc1)c1ccc(-c2cccc([N+](=O)[O-])c2)o1 [TCMDC-125805] | -5.454 | 
Cc1cc(N[C@@H](Cc2ccccc2)C(=O)Nc2ccccc2)nc(NCCc2cccnc2)n1 [TCMDC-134820] | 59.14 | 
